Measured values published in PubChem BioAssay AID1508600 (Functional Genomics Laboratory (NCATS/FGL), 2020).
About 3,700 (7%) of roughly 53,000 sequences were called active.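 How the source made its calls: active means gene knockdowns whose robust z-score for IL-1 alpha signal is at least 2 or at most -2, so actives lie on both sides; inactive means the rest.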 The entries come from a sample that favours actives as a whole.

Assay: Components of the Cytosolic LPS Sensing Pathway: Gene Identification via Genome-wide siRNA Screen;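 further: robust z of the log signal after scaling to non-targeting control siRNA wells of the plate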
Details: RAW264.7 macrophages, IL-1a HTRF, actives lie on both sides, screened at 100 nM (by protocol), cells primed 5 h with Pam3CSK4 first
Outline: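 Using IL-1a HTRF as read-out, the screen measured release from RAW264.7 cells after 48h siRNA knockdown (100 nM), 5 h Pam3CSK4 priming and 24 h cytosolic LipidA. Values were expressed relative to negative-control wells as robust z-scores.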

Row | Sequence | z-score
1 | GCAAAAGACCAUCUGAGUGTT against Adig | 0.375 (inactive)
2 | AGAAGAUACCGAUCAAGCGTT against Nsmce3 | 0.049 (inactive)
3 | GCCGAGUGAAUGAAAGGACTT against Ppp1r32 | -0.758 (inactive)
4 | GCCGCUACUCUCCUCAAAATT against Card19 | -0.329 (inactive)
5 | GGUGCAGCACUUCAAAGUGTT against Grap | 2.41 (active)
6 | GGGAUUCGAAGGACAAUAGTT against Vmn1r211 | -2.07 (active)
7 | GGACAAAAACAAACAUGAGTT against Vwa3a | -0.665 (inactive)
8 | GGAGAAGUUCCCUAACAUGTT against Ppan | -1 (inactive)
9 | UUAAGGAAAUGUUCUGUUCTT against Olfr426 | 0.797 (inactive)
10 | GGUAAUUCAGUCUUAUACATT against Pcdhb21 | 3.2 (active)
11 | GCCCAUUUUAGUAAACGAATT against Dspp | 1.87 (inactive)
12 | GGACAUUUUCUUUGGAAAATT against Ccnl1 | 0.194 (inactive)
13 | GGCCAACUUCGAAGAAAAGTT against Mrpl52 | 0.192 (inactive)
14 | GCAGAUACCAUGAUACAGUTT against Med20 | -0.154 (inactive)
15 | CGGCUCAUCCGAUAUAUCCTT against Hcn2 | -1.39 (inactive)
16 | GCAACUGGCUGAACUCUCATT against Gsdmc2 | 3.91 (active)
17 | GUACCUGAACUCAACUGAGTT against Ffar2 | -0.0572 (inactive)
18 | GGGAAAACACAAAGAAGAATT against Angpt1 | 0.307 (inactive)
19 | GCAAAUUUUAUAUGCGACUTT against Glipr1 | -0.561 (inactive)
20 | CUACAGUGGCAAUAAUAUUTT against Rpl30 | 0.425 (inactive)
21 | GGUGGCUUUAGGGAACAUUTT against Dctn3 | 0.369 (inactive)
22 | CGUGCCUGCUCAAUUAAUUTT against 1700067P10Rik | 2.46 (active)

Row | Sequence | z-score
23 | CCAAGGACACUAUACAAAUTT against Fank1 | 0.957 (inactive)
24 | GGGAGGGAUGCAGUAAAUGTT against Acaa1a | -0.337 (inactive)
25 | GCAGGUGCCUUCAAAAACCTT against Pm20d2 | -0.926 (inactive)
26 | GGAAUUCCAAUGUUACCAUTT against Meltf | 3.35 (active)
27 | GGAAAUGAGACGAAGGAGGTT against Kpna6 | -0.642 (inactive)
28 | GCAAUGCUCUAAUCCACUCTT against Npas4 | 0.654 (inactive)
29 | GCUUCCCGCUAUGAGUUCATT against Shisa7 | 2.24 (active)
30 | GGCUUAAGUAUUUUUCUGATT against Aktip | -0.269 (inactive)
31 | GCAAUGGAACCACCUCUGATT against Zic5 | 1.41 (inactive)
32 | CGGUCUUCCCGUGGUUCAATT against Gm5114 | -0.992 (inactive)
33 | GGACUUUCGAGACAAGCUGTT against Barhl1 | -1.21 (inactive)
34 | GCGUGAACGGAUAAAAAAUTT against Figla | 1.09 (inactive)
35 | GGUCCUACUUGUUCAUUGATT against Il1rl1 | -0.802 (inactive)
36 | GGACCAUAAGCACAUGAUUTT against Prl7c1 | 0.668 (inactive)
37 | CCAACUGCACUGUCAAACUTT against Tbcc | -0.224 (inactive)
38 | GGUGCAUGUCUUCAUCCACTT against Rnase12 | 3.04 (active)
39 | GCCCAUGUUAGAGGUUUUGTT against Rsph3a | 0.838 (inactive)
40 | GGAGCAUUUUAUUCAGAUGTT against Rad23b | 2.22 (active)
41 | GCUGCAUCGAAAAACUCAGTT against Mycbp2 | -0.564 (inactive)
42 | GGCAGCAGGAUGCAGAAAUTT against Ngef | -2.43 (active)
43 | GCUGUGAUCAGGACGAGAATT against Stx2 | 0.187 (inactive)
44 | GGACAAAGCAAUCCACAUCTT against Wdr55 | -0.564 (inactive)

Row | Sequence | z-score
45 | GGACAAAUUCUACAUCAGCTT against Adam8 | 0.0533 (inactive)
46 | GCUGAGACAUGUGGAGUAUTT against 4931429L15Rik | 0.426 (inactive)
47 | GGUCUUCUGUCCAUUAGUGTT against Pigc | 0.14 (inactive)
48 | GCAGUGUAUAGGUGUACAATT against Krt2 | 3 (active)
49 | GGAUGGUGUUGUGUUUAAATT against Chst2 | 0.962 (inactive)
50 | GGUUAUCAGUUGCAUUGUUTT against Gpr37l1 | 0.809 (inactive)
51 | GGACCCAAUAAAACUUCCGTT against Ttc36 | 1.13 (inactive)
52 | CCAAUCGAUACAUCAUUUUTT against Gmcl1 | 1.1 (inactive)
53 | GGAUUUCAGCGAAGUGUACTT against Mapk11 | -0.395 (inactive)
54 | GUGAGACCAAGUUACAGGATT against Olfr1504 | 1.5 (inactive)
55 | GCUUUGAAAUCUGAAUCAGTT against Terf2 | 2.06 (active)
56 | GGAAGUUUGUUUGCUGUUATT against Slx4ip | 1.08 (inactive)
57 | GCCAAAGUAGUUGAACCUUTT against Cibar1 | -0.48 (inactive)
58 | GCAGUUGUCAUGCUAAACCTT against Ptpn2 | 2.89 (active)
59 | GGGUUGUCUUCAUCUACUUTT against Crhr1 | 3.47 (active)
60 | GGUCACCUCAAUAAACUCUTT against Myl7 | 0.228 (inactive)
61 | GGCUGUCCGUACCUAUAAATT against Cpb1 | -1.26 (inactive)
62 | GGUCUGUAUGAAGACAUUATT against Pdss1 | -1.16 (inactive)
63 | GCCUGUUCUAUGUUACUGGTT against Olfr320 | -1.99 (inactive)
64 | CGAUUUAAAGUAGUAGUGGTT against Dusp28 | -1.13 (inactive)
65 | GGUAAACAGAAUAGAAUCCTT against Lcmt1 | 0.622 (inactive)
66 | GCAGAUUGCUCAGAUUACCTT against Brip1 | 0.407 (inactive)

Row | Sequence | z-score
67 | CCUUCCACAAAUACUCAGGTT against S100a4 | 0.562 (inactive)
68 | GGUUAUAUAAGCAUCAAGGTT against Adamts18 | -0.621 (inactive)
69 | CCGGUAAUGAGUUCAAGUGTT against Arsa | 1.12 (inactive)
70 | GGACCUGCCCAAAUCUGAUTT against Fbxo40 | 0.307 (inactive)
71 | GGGUUCUAGGUUGUUUAUGTT against C2cd4c | -1.74 (inactive)
72 | GGAAAUCUGUUCUUGAAGGTT against Pcdhb4 | -0.0811 (inactive)
73 | GCCAUUACCCGGUAUAUGATT against Sesn1 | -1.96 (inactive)
74 | GGGUUGUCGUUCAGUUUACTT against Art2a | 2.8 (active)
75 | GCCCAAUCAAAAAAUGGUGTT against Zyx | -0.0505 (inactive)
76 | CGAUGGUCGAAGGAUUGUCTT against Tnfsf4 | -0.837 (inactive)
77 | GGUACUUCUCAUGGAUAAATT against Vps45 | -0.234 (inactive)
78 | GGCCAUUCAGAAGAUGCAGTT against Snapc2 | -0.852 (inactive)
79 | GGAUUUCACAGUCAAAAUUTT against Insrr | -0.825 (inactive)
80 | GGUGAAACAGCGAAUAGGUTT against Zfp428 | -0.168 (inactive)
81 | GGGCAGAUGUAAUUCUUGUTT against Ctsm | 1.91 (inactive)
82 | GGUAAACCAAACAAAACCATT against Rpl35a | 0.264 (inactive)
83 | GCCUAGACCUAAGCAUAGCTT against Prpmp5 | 0.228 (inactive)
84 | GCGUGGAAGGUCUGAACACTT against Arfgap3 | 4.18 (active)
85 | CCUUGAACGAGAGUGCAUUTT against Pros1 | -0.798 (inactive)
86 | GGUCAGACAGCAAUUCACATT against Gpr146 | -2.7 (active)
87 | CCGUCGUGGGUGAUAUCAUTT against 2310022A10Rik | -0.0389 (inactive)
88 | GGUCAACCAUUCCUCUUGATT against Ccdc9b | 0.409 (inactive)

Row | Sequence | z-score
89 | GCAUAAACUUUAGGCAUGGTT against Alg13 | -0.123 (inactive)
90 | GCGAGUGUAUGCUUGAGAATT against Hspa12b | 1.01 (inactive)
91 | GGGAUGCUCUGAACAUUGATT against Anxa2 | 3.22 (active)
92 | CCACUGUGAGACACAUAAGTT against Muc4 | -3.25 (active)
93 | CGCACUUUGGCUUGUAAUUTT against Smad6 | 0.327 (inactive)
94 | GGCCCUGACAGAGGAAAAATT against Impa2 | -1.16 (inactive)
95 | GCACGAGACACUUUUCAUUTT against Dnajb5 | -0.0852 (inactive)
96 | CCUGUCUGGACUUGUCUAATT against Ica1 | -2.05 (active)
97 | GGACGUGUUUGGGAUUGUUTT against Csad | -0.765 (inactive)
98 | GGAAGAGAUUUCUAAACUUTT against Mcoln2 | -1.93 (inactive)
99 | GCAAGUGAAAUCCAAACAGTT against Nabp1 | -1.54 (inactive)
100 | GGAUGGAGAAGUUUACUACTT against Yap1 | 0.714 (inactive)
101 | GGAGUUCCUCAAGAAUUUUTT against Arpc4 | -1.39 (inactive)
102 | GCAGAGUCUGGAUCAACAUTT against Efcab14 | -0.583 (inactive)
103 | CCAUAUUGAAACCUCAUUUTT against Fam126a | -2.33 (active)
104 | CCCAUGUCGUGACAUCACATT against Slc26a7 | -2.93 (active)
105 | CCUCAUCCUUAGUUGUUUUTT against Ift88 | -0.15 (inactive)
106 | GGCUCAAAGAAUAUGCCAATT against Rad54b | 0.99 (inactive)
107 | GGUGAUGCGCCUGAAGGAUTT against Ntng2 | -0.668 (inactive)
108 | GCAUCAAAUAGUGGUACCUTT against Lsm14a | -0.209 (inactive)
